Screens from PubChem.
NALP3 yeast inh – inhibitors of NALP3 inflammasome in yeast. Yeast reconstituted NLRP3/ASC/caspase-1, beta-gal luminescence, 24 h. inhibition, % at 10 µM. 330,000 tested, 0.39% active;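 active means inhibition of 50% or more; inactive means inhibition below 50%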;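 further: plate controls were induced DMSO wells for no effect and uninduced yeast grown without galactose for full effect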
tim23-1 inh – growth inhibitors of tim23-1 mutant yeast; 330,000 tested, 1.3% active; inhibition, % at 20 µM; S. cerevisiae tim23-1 growth, BacTiter-Glo luminescence, 24 h;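 active means growth inhibition of the mutant yeast at or above 50%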;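 further: temperature-sensitive mutant grown at 25 °C; plate controls were DMSO-treated mutant yeast for no effect and medium wells lacking yeast for full effect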
tim10-1 inh – growth inhibitors of tim10-1 mutant yeast; S. cerevisiae tim10-1 ts strain growth, BacTiter-Glo, 24 h; inhibition, % at 20 µM; 330,000 tested, 2.2% active;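 active means inhibition of at least 40%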;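 further: mutant grown at 25 °C; 0% = DMSO wells with yeast and 100% = wells holding no yeast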
TIM10 inh – growth inhibitors of TIM10 yeast strain; AID 463195; 330,000 tested, 1.4% active; inhibition, % at 10 µM; S. cerevisiae TIM10 strain growth, BacTiter-Glo luminescence, 24 h;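 active means inhibition of 40% or more at the single tested concentration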;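 further: wild-type TIM10 isogenic control strain grown at permissive 25 °C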
SKKanGAS inh – blocks kanamycin growth of S. pyogenes SKKanGAS strain; BacTiter-Glo, 6 h; inhibition, % at 7.5 µM; 300,000 tested, 1.3% active;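 active means mean replicate score, as percent of positive control median, at least 50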;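 further: strain carries kanamycin resistance gene driven by streptokinase promoter and grows in 40 µg/ml kanamycin; loss of luminescence reflects streptokinase promoter inhibition or plain growth inhibition; 0% = median of DMSO wells and 100% = positive control at its reference dose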
tim23-1 confirm – tim23-1 yeast growth inhibition, confirmed. S. cerevisiae tim23-1 growth, BacTiter-Glo luminescence, 24 h. AID 463218. inhibition, % at 20 µM. 4,400 tested, 83% active. shares compounds with tim23-1 inh;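 active means inhibition above about 39% in either of two replicate wells at 20 µM, limit read from the data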;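 further: temperature-sensitive tim23-1 mutant grown at 25 °C; 0% = DMSO wells with yeast and 100% = medium wells without yeast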
Numbers without * were called inactive; nt = no result given; ! = not active in a repeat. Rows were chosen to be rich in hits. Some 4.6% of all compounds tested hit in one or more screens of this group.

SMILES	NALP3 yeast inh	tim23-1 inh	tim10-1 inh	TIM10 inh	SKKanGAS inh	tim23-1 confirm
COc1ccc(S(=O)(=O)N(C)C[C@H]2Oc3ccc(NC(=O)NC4CCCCC4)cc3C(=O)N([C@H](C)CO)C[C@@H]2C)cc1	9	4	21	-6	nt	nt
COC(=O)c1c(NC(=O)c2ccccc2OC)sc(C(=O)N2CCOCC2)c1C	17	27	26	29	27	nt
O=[N+]([O-])c1cccc(NC(=S)N2CCc3ccccc3C2)c1	23	52*	29	34	4	55*
O=Cc1c(OCc2ccccc2)ccc2ccccc12	36	38	28	25	25	nt
CCSc1nnc(NC(=O)c2nn(C(C)C)c(=O)c3ccccc23)s1	-16	57*	32	23	4	37*
COc1ccc(-c2nc3ccccc3c(=O)n2O)cc1	48	58*	40	31	8	52*
COc1cc2cnc(-c3ccccc3)cc2cc1OC	47	52*	-8	8	nt	44*
COc1ccc(Cn2nc(C)n(N(C)c3ncc(C(F)(F)F)cc3Cl)c2=O)cc1	27	20	34	15	4	nt
CN(C)c1ccc(C(C(=O)NC2CCCCC2)N(Cc2ccco2)C(=O)c2snc(C(N)=O)c2N)cc1 (centres undefined)	0	24	23	12	4	nt
O=C(CCNS(=O)(=O)c1ccc(Br)cc1)NCCCSc1ccccc1	13	24	7	1	nt	nt
c1ccc(-c2ccnc3nc(N4CCN(c5ccccc5)CC4)nn23)cc1	16	51*	17	30	-2	37
CC(C)CC(=O)Nc1ccccc1N1CCN(C(=O)c2ccccc2)CC1	11	76*	13	4	14	7
CC1=NN(c2ccc(C)c(C)c2)C(=O)/C1=C\C=C\c1ccc([N+](=O)[O-])o1	17	50*	-22	22	9	-33
COc1ccc(/C(C)=N/NC(=O)c2nnn(-c3nonc3N)c2CN(C)c2ccccc2)cc1	15	8	26	2	-2	nt
Cc1cc(C(=O)c2ccccc2)c(NC(=O)CCl)s1	-15	55*	31	40	-2	38
Cc1[nH]c(-c2ccc(F)cc2)cc1C(=O)N1CCN(c2cccc(Cl)c2)CC1	7	54*	36	36	67*	-6
CCn1c(SCC(=O)NC2CC2)nnc1-c1csc(C)c1	10	9	10	10	9	nt
Cc1ccc(Cn2ncc3c(NN)ncnc32)cc1	-17	30	27	26	-7	nt
CCCCc1cc(=O)oc2cc(C)cc(OCC(=O)N3C[C@H]4C[C@@H](C3)c3cccc(=O)n3C4)c12	20	16	3	4	-3	nt
CN=C1N(C)C[C@@H]2[C@@H]3C(=O)N(C)C(=O)[C@@H]3[C@](Cc3ccccc3)(C(=O)OC)N12	nt	31	1	5	nt	nt
CC(=O)N1CCN(c2ccc(NC(=O)c3ccc([N+](=O)[O-])o3)cc2Cl)CC1	19	51*	13	35	24	76*
COc1ccc(C(=O)CC(=O)C(=O)Nc2cc(OC)ccc2OC)cc1	17	19	-14	-12	1	nt
Nc1n[nH]c(C2CC2)c1N=Nc1ccc(Cl)c(Cl)c1	30	69*	35	39	82*	9
CCCC(CCC)c1nnc(NC(=O)c2ccco2)s1	14	62*	39	32	-4	64*
CCN(Cc1ccccc1)C(=O)COC(=O)c1cc(S(=O)(=O)Nc2ccccc2OC)ccc1O	2	25	13	16	nt	nt
SMILES	NALP3 yeast inh	tim23-1 inh	tim10-1 inh	TIM10 inh	SKKanGAS inh	tim23-1 confirm
Cc1cc(NC(=O)COC(=O)C2CSC3(C)CCC(=O)N23)ccc1Br (centres undefined)	2	14	-2	6	nt	nt
CCn1c(SCC(=O)N2CCCCC2C)nc2c1c(=O)n(C)c(=O)n2C (centres undefined)	6	12	16	-8	-4	nt
Cc1cc2ccccn2c1C(=O)c1cc([N+](=O)[O-])cc([N+](=O)[O-])c1	12	56*	39	38	3	67*
c1ccc(-c2cc3ccccc3cn2)cc1	30	51*	-9	8	nt	75*
c1cnc2c(c1)ccc1cccnc12	9	59*!	11	6	24	44*
O=C(Nc1ccon1)c1nc[nH]c1C(=O)N1CCN(c2ccccc2)CC1	-3	23	10	5	nt	nt
O=C(COC(=O)C1=NN(c2ccccc2)C(=O)CC1)Nc1ccc([N+](=O)[O-])cc1C(F)(F)F	4	-4	-2	-6	nt	nt
COc1ccc(COC(=O)C2CCN(S(=O)(=O)c3ccc(OC)c(OC)c3)CC2)cc1	23	32	24	13	nt	nt
O=C(CCS(=O)(=O)c1ccccc1)OCc1ccc([N+](=O)[O-])cc1	-4	4	-6	-6	-4	nt
CN1CCN(CC(=O)Nc2sc3c(c2C(=O)Nc2ccccc2)CCCC3)CC1	13	8	13	6	-9	nt
C=C1c2cccc(OC)c2O[C@H](C(=O)OCC)[C@@H]1CC(CC)CCCC (some centres undefined)	nt	51*	27	16	nt	36
